Test results published in PubChem BioAssay AID463195 (Sanford-Burnham Center for Chemical Genomics, 2010).
Screen size: about 330,000 compounds; about 4,600 (1.4%) were called active. Shown is part of a subset that was picked to be rich in actives. Values without a mark were called inactive.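 The calls were made as follows: active = inhibition of 40% or more at the single tested concentration; inactive = the rest.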

Experiment: growth inhibitors of isogenic TIM10 control yeast, primary screen, counter-screen for tim10-1 yeast inhibitor project, luminescence, uHTS (AID 463195);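 also: wild-type TIM10 isogenic control strain grown at permissive 25 °C; 0% = DMSO yeast wells and 100% = minimal medium wells without yeast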
Details: S. cerevisiae TIM10 strain growth, BacTiter-Glo luminescence, 24 h; at 10 µM; stronger effect = higher value
In the case of `CCOc1ccc(-n2c(SCC(=O)Nc3cc(C(=O)O)ccc3Cl)nc3ccccc3c2=O)cc1`, the inhibition is reported as 22.7%. `COc1cc(NS(=O)(=O)c2ccc3ccccc3c2)c2ncccc2c1` showed an inhibition of 9.71%. Compound `CC(=O)NCc1ccc(S(=O)(=O)NC2CCN(Cc3ccccc3)CC2)cc1` has an inhibition of 0.58%. For `O=S(=O)(c1cccc(-c2cn3ccccc3n2)c1)N1CCCC1`, the inhibition was 9%. In the case of `O=C(/C=C/c1ccc(Cl)c([N+](=O)[O-])c1)c1cccnc1`, the inhibition is reported as 73.9% (active). `S=C(Nc1ccc(Br)cc1)NC1CCN(Cc2ccccc2)CC1` gave an inhibition of -24.3%. In the case of `CC(Oc1cccc(NC(=O)c2cccs2)c1)C(=O)c1ccccc1` (stereo not drawn), the inhibition is reported as 8.87%. Compound `Cc1cc(N/N=C\c2ccc(Br)cc2)nc(-n2nc(C)cc2C)n1` has an inhibition of 28.7%. For `Clc1nc(NC2CCCC2)nc(N2CCOCC2)n1`, the inhibition was 11.4%. In the case of `Cc1nnnn1/C(=C\c1ccccc1)C(=O)OCC(=O)N1CC2(C)CC1CC(C)(C)C2` (stereo not drawn), the inhibition is reported as 62.3% (active). For `CC(C)CC(COCc1ccc(Cl)cc1)N1CCN(C(=O)c2ccc(C(F)(F)F)cc2)CCC1=O` (stereo not drawn), the inhibition was 17.7%. Work on `COCCN1C(=O)c2oc3c(C)cc(C)cc3c(=O)c2C1c1cccc(O)c1` (stereo not drawn) yielded an inhibition of -2.19%. For `COc1ccc(/C(N)=N/OC(=O)CCCc2ccccc2)cc1`, the inhibition was 48.1% (active). In the case of `Cc1cc(N)n2nc(-c3ccc(C(C)(C)C)cc3)cc2n1`, the inhibition is reported as 45.3% (active). With `COc1ccc(Oc2coc3cc(OC(=O)c4cncc(Br)c4)ccc3c2=O)cc1` the inhibition was 22.3%. Work on `O=C(CCNC(=O)c1ccc(Br)cc1)NCCCc1ccccc1` yielded an inhibition of -4.58%. `CCN1C(=NCC(C)C)N[C@@H](CCc2ccccc2)[C@H](C(=O)NCC(C)C)[C@H]1C` showed an inhibition of -3.76%. `Cc1ccc(NC(=O)Nc2nnc(-c3ccncc3)s2)cc1` gave an inhibition of 5.77%. In the case of `O=S(=O)(NC1CCCCC1)c1ccc(F)c2ccccc12`, the inhibition is reported as 48.4% (active). With `CCOc1ccc2nc(N3CCCN(C(=O)Nc4ccccc4C)CC3)c(C#N)cc2c1` the inhibition was 2.29%. Compound `Cc1ccc(CCN2CC(C(=O)O)CC2=O)cc1` (stereo not drawn) has an inhibition of -9.17%. With `Cc1ccc(N2C(=O)c3ccccc3C2(O)c2ncc[nH]2)cc1` (stereo not drawn) the inhibition was 1.61%. With `O=C1NC(=O)C2C1C(c1ccc([N+](=O)[O-])cc1)=NN2Cc1ccccc1` (stereo not drawn) the inhibition was 46.2% (active). Compound `CCc1ccc(C(CNc2nc(C(F)(F)F)nc3ccccc23)N(C)C)cc1` (stereo not drawn) has an inhibition of 9.55%. Compound `COc1ccc(C(=O)N2CC3(C)CC2CC(C)(C)C3)cc1OC` (stereo not drawn) has an inhibition of 9.33%. Work on `Cc1ccc(N2C(=O)CC(Sc3ncn[nH]3)C2=O)cc1` (stereo not drawn) yielded an inhibition of 26.4%. In the case of `Cc1ccc(C(=O)COc2cccc(NC(=O)c3ccco3)c2)cc1`, the inhibition is reported as 54% (active). `Cc1cccc(-n2ncc3c(=O)[nH]c(SCC(=O)Nc4cc(C)on4)nc32)c1` showed an inhibition of -12.1%. `COC(=O)[C@@H]1CC[C@H](C)[C@@H](c2ccc(C)cc2)N1C(=O)c1ccc(/C=N/O[C@H](C)c2cn([C@@H]3COC[C@H]3O)nn2)cc1` gave an inhibition of -0.068%. For `CC(C)(C)C(=O)c1cnc(Nc2ccccc2)s1`, the inhibition was 45.4% (active). In the case of `CCC(C)(C)n1nnnc1CN1CCN(c2nc3ccc(C)cc3cc2C#N)CC1`, the inhibition is reported as 41.5% (active). For `O=C(Nc1cccc(Cl)c1)OCc1ccccn1`, the inhibition was 47.9% (active). In the case of `CCC1C/C(=C/c2cccs2)C(=O)/C(=C/c2cccs2)C1` (stereo not drawn), the inhibition is reported as 8.85%. In the case of `COc1ccccc1Nc1nc(N)nc(CSC(=S)N2CCOCC2)n1`, the inhibition is reported as 31.8%. Work on `CCN(CC)S(=O)(=O)c1ccc(N2CCCC2)c(NC(=O)c2ccc([N+](=O)[O-])o2)c1` yielded an inhibition of 28.1%. For `CCN(C(=O)COc1ccc(C(=O)c2ccccc2)cc1)c1ccccc1`, the inhibition was 16.5%. `Cc1cc(-c2ccccc2)nc(N2CCC(C(=O)NC34CC5CC(CC(C5)C3)C4)CC2)n1` gave an inhibition of 19.8%. `Cc1ccc(/C(N)=N/OC(=O)COc2ccc(Cl)c(C)c2)cc1` gave an inhibition of 30.7%. With `COc1ccc(C(=O)COC(=O)c2ccc3ccccc3n2)cc1` the inhibition was 37.3%. `CCOC(=O)N/N=C/c1cn(Cc2ccccc2Cl)c2ccccc12` showed an inhibition of 22%. In the case of `Cc1ccc(NS(=O)(=O)c2ccc3c(c2)n(C)c(=O)c(=O)n3C)c(C)c1`, the inhibition is reported as -2%. With `CCOC(=O)c1cnc(SCc2nc(N)nc(Nc3ccc(OC)cc3)n2)nc1N` the inhibition was 15.4%. In the case of `COc1c(N2CCN(C(=S)Nc3ccccc3F)C(C)C2)c(F)cc2c(=O)c(C(=O)O)cn(C3CC3)c12` (stereo not drawn), the inhibition is reported as 2.41%. For `COc1ccc(NC(=S)NCC2CCN(c3ccc(OC)cc3)C2)cc1` (stereo not drawn), the inhibition was 48% (active). In the case of `Cc1cccc(C2=N/C(=C/c3cccs3)C(=O)O2)c1`, the inhibition is reported as 41.4% (active). Compound `C/C(N)=C(/C#N)C(=O)COC(=O)c1cc(-c2ccc(C)cc2)nc2ccccc12` has an inhibition of 23.8%. In the case of `CCc1ccc(NC(=O)NC(C)c2ccc3c(c2)OCO3)cc1` (stereo not drawn), the inhibition is reported as 6.53%. Compound `Cc1cccc(-n2c(C)cc(/C=N/NC(N)=S)c2C)c1` has an inhibition of -24.1%. For `C=CCO/N=C(\C)c1c(O)c(C)c(-c2ccccc2)n(-c2ccccc2)c1=O`, the inhibition was 30.7%. `Nn1cnnc1N/N=C/c1cc([N+](=O)[O-])c(Cl)cc1Cl` showed an inhibition of -10.5%. `CCn1nnc(NC(=O)c2cc(Cl)c(OC)c(Cl)c2)n1` showed an inhibition of -27.2%. In the case of `CC(C)N(Cc1ccccc1)C(=S)Nc1ccc(OC(F)F)cc1`, the inhibition is reported as 44% (active). In the case of `Cn1nccc1/C=N\NC(=O)c1ccc(Cl)cc1`, the inhibition is reported as -2.29%. With `CCN(CC(=O)NC(C)C)C(=O)CCNC(=O)c1ccc(Cl)cc1` the inhibition was 10.6%. `COc1cc2c(cc1NC(=O)COC(=O)/C=C/c1ccccc1)oc1ccccc12` gave an inhibition of -21.9%. In the case of `Cc1nn2c(c1-c1ccccc1)N=C(c1ccco1)CC2c1ccccc1` (stereo not drawn), the inhibition is reported as 48.1% (active). Compound `COc1ccc2c(c1)c(C(=O)N/N=C/c1cccs1)c(C)n2C` has an inhibition of 24%. `CCC1CCC2(CC1)NC(=O)N(CC(=O)Nc1ccc(OC)cc1)C2=O` (stereo not drawn) showed an inhibition of -4.33%. Compound `O=C(Cn1nc(CNc2ccc(Cl)cc2)[n+]2c1CCCCC2)c1ccc(Cl)cc1` has an inhibition of -4.18%. Work on `CCCN(CC1COc2ccccc2O1)C(=S)Nc1ccc(C)cc1` (stereo not drawn) yielded an inhibition of 30.5%. For `COc1cc(SC)ccc1C(=O)NNC(=O)C1COc2ccccc2O1` (stereo not drawn), the inhibition was -2.79%. Work on `Cc1ccc(C)c(OCCC(=O)OCC(=O)N2CCN(c3ccccc3)CC2)c1` yielded an inhibition of 5.69%. With `CCCC(=O)n1nc(NCc2ccc(OC)cc2)nc1NCc1ccc(OC)cc1` the inhibition was -4.33%. `CN(C)C(=O)COC(=O)c1cccc(S(=O)(=O)N2CC3(C)CC2CC(C)(C)C3)c1` (stereo not drawn) gave an inhibition of 5.89%. Work on `CC(=O)c1ccc(N2CCN(C(=O)c3ccc(Cl)c(S(=O)(=O)NC4CC4)c3)CC2)c(F)c1` yielded an inhibition of -5.83%. `Cc1c(CC(=O)N2CCN(C(=O)C3COc4ccccc4O3)CC2)c(=O)oc2c(O)c(O)ccc12` (stereo not drawn) gave an inhibition of 14.5%. For `O=C(CCCN1CCc2[nH]c3ccc(F)cc3c2C1)c1ccc(F)cc1`, the inhibition was 14.8%. For `O=C(Nc1ccc(N2CCN(C(=O)c3ccccc3)CC2)c(Cl)c1)c1ncn[nH]1`, the inhibition was -12.4%. In the case of `OC(c1ccccc1)C(CN1CCOCC1)c1ccccc1` (stereo not drawn), the inhibition is reported as 3.43%. `CN(Cc1nc(-c2cnccn2)no1)Cc1n[nH]c2c1CCCCC2` gave an inhibition of 4.12%. Compound `Cc1nccc(-c2ccc(-n3c(C)ccc3C)cc2)n1` has an inhibition of 6.83%. `CCN(CC)C(=O)[C@H]1C[C@H](CC(=O)NCC23CC4CC(CC(C4)C2)C3)C(=O)N2CCc3c([nH]c4cc(CCC(=O)N(C)C)ccc34)[C@]12C` gave an inhibition of 6.94%. `Cc1cc(NCc2ccco2)n2c(nc3ccccc32)c1C#N` showed an inhibition of -0.142%. In the case of `O=Cc1c(N2CCN(c3cccc(Cl)c3)CC2)nc2ccccn2c1=O`, the inhibition is reported as 40.1% (active). For `Oc1ccccc1C1=NN(c2ccccc2)C(c2ccccc2)C1` (stereo not drawn), the inhibition was 49% (active). `CCOC(=O)c1ccc2[nH]c3c(c2c1)CCCC3NC=O` (stereo not drawn) showed an inhibition of 16.6%. For `COc1ccc(C(=O)COC(=O)c2ccc([N+](=O)[O-])s2)cc1OC`, the inhibition was 60.6% (active). `C=CCO/N=C/C1=C(O)C(C(=O)OC)C(C)(C)CC1=O` (stereo not drawn) gave an inhibition of 6.77%. Compound `COc1ccc(N2CCC(CNC(=S)Nc3c(C)cccc3C)C2)cc1` (stereo not drawn) has an inhibition of 16.7%. In the case of `FC(F)(F)c1cccc(NC(=S)Nc2cccc(Cl)c2)c1`, the inhibition is reported as 50.8% (active). `Cc1cc(C)nc(SCC(=O)N(C)C)n1` gave an inhibition of -9.49%. Work on `CN(c1ccc(OCC(=O)O)cc1)S(=O)(=O)c1ccc2ccccc2c1` yielded an inhibition of -10.2%. Work on `C=CCNC(=S)NNC(=O)c1ccc(Br)o1` yielded an inhibition of -5.99%. `CC(=O)Nc1ccc(N2C(=O)C3C4C=CC(CC4)C3C2=O)cc1` (stereo not drawn) showed an inhibition of 3.72%. With `CCOC(=O)CSc1nc2ccc(C)cc2n2cnnc12` the inhibition was 3.21%. With `O=C(Oc1cccc(C(=S)N2CCOCC2)c1)c1cccc(Cl)c1` the inhibition was 17.1%. `O=C(Nc1cccc(CCc2ccccn2)c1)c1ccc(Cl)cc1` gave an inhibition of 1.78%. With `COc1cc(/C=N/NC(=O)CCc2n[nH]c(=O)[nH]c2=O)ccc1O` the inhibition was 5.01%.
